Experimental findings from PubChem BioAssay (Tox21) are described below.

Values without a mark were called inactive. Results filed as inconclusive are left out. The source made the active and inactive calls. Calls follow the shape of the full dose curve.
% is scaled to controls: 0 for no effect and ±100 for the full control effect.

The target in the first assay is Muscarinic acetylcholine receptor M1 (Homo sapiens) (UniProt P11229). Nature of the assay: Cholinergic receptor muscarinic 1 (CHRM1) small molecule antagonists, cell-based qHTS assay (AID 1963588). Also: nearly all actives have a fitted effect of over 40% in size. The following applies: CHRM1-CHO antagonist mode, calcium flux fluorescence; series mostly up to 61.5 µM; activity, negative = inhibition: at the top concentration. Summed up: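 Compounds were tested at 15 concentrations in three independent runs. Dye-loaded CHRM1-CHO cells were exposed 5 min at room temperature before stimulation by acetylcholine added at 50nM. Intracellular calcium was read kinetically on FDSS for 3 min.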
Muscarinic acetylcholine receptor M1 (Homo sapiens), sequence (P11229 whole entry, looked up): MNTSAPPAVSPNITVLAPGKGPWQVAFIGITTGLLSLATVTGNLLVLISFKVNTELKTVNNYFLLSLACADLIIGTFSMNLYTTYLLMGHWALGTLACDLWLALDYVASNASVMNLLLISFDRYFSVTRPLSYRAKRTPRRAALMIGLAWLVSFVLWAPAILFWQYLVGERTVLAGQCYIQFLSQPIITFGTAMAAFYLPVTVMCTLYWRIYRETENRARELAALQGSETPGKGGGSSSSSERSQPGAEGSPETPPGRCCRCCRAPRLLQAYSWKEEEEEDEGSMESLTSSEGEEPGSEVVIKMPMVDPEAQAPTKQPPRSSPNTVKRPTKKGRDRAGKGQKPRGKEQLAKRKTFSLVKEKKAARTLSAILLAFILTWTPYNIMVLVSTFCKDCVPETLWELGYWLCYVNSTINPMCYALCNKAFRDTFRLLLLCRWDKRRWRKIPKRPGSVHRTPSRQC
A general note: qHTS replaces the single test concentration by a dilution series.
Consider `N#Cc1sc2c(=O)c3ccccc3c(=O)c=2sc1C#N`, for which the “activity, negative = inhibition” value was 9.37%. As for `C=CC(=O)OCC`, the “activity, negative = inhibition” value is 2.55%. The same measure, in the same setting: with `Cc1c(Cl)c(=O)oc2cc(OP(=O)(OCCCl)OCCCl)ccc12` the figure was -25.7% [at 28.3 µM]. As for `O=C(CBr)Nc1ccc(Cl)cc1C(=O)c1ccccc1F`, the “activity, negative = inhibition” value is 0.415% [at 28.3 µM]. In the case of `CC1=NNC(=O)N(/N=C/c2cccnc2)C1`, the “activity, negative = inhibition” value was -18.4%.

With `[O-][Cl+3]([O-])([O-])O`, the “activity, negative = inhibition” value was 11.5%. Regarding `CCn1cc[n+](C)c1` (tested in a mixture with another compound), the “activity, negative = inhibition” value is -10.3%. In the case of `CCOC(=O)C(Cl)Cc1cc(-n2nc(C)n(C(F)F)c2=O)c(F)cc1Cl` (configuration not stated), the “activity, negative = inhibition” value is -11.4%. Still for that read-out and setting: with `COc1ccc(C(=O)c2c(C)n(CCN3CCOCC3)c3ccccc23)cc1` the figure was 30.2% [at 28.3 µM]; with `CSC(C)(C)/C=N/O`, -1.71%. On to `C=CCC1(C(C)CC)C(=O)NC(=O)NC1=O` (configuration not stated), for which the “activity, negative = inhibition” value is 7.96% [at 28.3 µM]. Turning to `CCOP(=O)(SC(C)CC)N1CCSC1=O` (configuration not stated), the “activity, negative = inhibition” value is 5.24%.

For `CCOP(=S)(OCC)Oc1cc(-c2ccccc2)on1`, the “activity, negative = inhibition” value was 1.22%. Take `CCNP(=S)(OC)O/C(C)=C/C(=O)OC(C)C` (configuration not stated): the “activity, negative = inhibition” value was 9.3%. The same measure, in the same setting: with `COP(=O)(OC)O/C(C)=C/C(=O)N(C)C` the figure was -4.61%; with `CCOC(=O)CCN(SN(C)C(=O)Oc1cccc2c1OC(C)(C)C2)C(C)C`, -16.6%; with `O=C1OC(=O)C2C1C1(Cl)C(Cl)=C(Cl)C2(Cl)C1(Cl)Cl` (configuration not stated), 0.975%.

With `NNCc1ccccc1`, the “activity, negative = inhibition” value is 12.8%.

Regarding `ClC(Br)Br`, the “activity, negative = inhibition” value was -6.16%. For the compound `C#CC(C)(C)O`, the “activity, negative = inhibition” value was 45%. As to `CNC(=O)O/N=C(\C)C(C)S(C)(=O)=O` (configuration not stated), the “activity, negative = inhibition” value is 1.8% [at 581 µM]. Still for that read-out and setting: to `CC(C)(c1ccc(O)c(-c2ccccc2)c1)c1ccc(O)c(-c2ccccc2)c1` belongs 3.09%. Consider `CCC1(c2ccccc2)C(=O)N(COC)C(=O)N(COC)C1=O`, for which the “activity, negative = inhibition” value is 15.9% [at 28.3 µM]. On to `CCS(=O)(=O)CCSP(=O)(OC)OC`, for which the “activity, negative = inhibition” value is -4.05%. In the case of `c1cc[n+]2c(c1)-c1cccc[n+]1CC2`, the “activity, negative = inhibition” value was -7.63% [at 28.3 µM]. The same measure, in the same setting: with `O=C(NC(O)C(Cl)(Cl)Cl)NC(O)C(Cl)(Cl)Cl` (configuration not stated) the figure was 11.1% [at 28.3 µM]; with `CNC(=O)Oc1cccc(N=CN(C)C)c1`, 13.4%. Turning to `ClCc1ccccc1Cl`, the “activity, negative = inhibition” value was 7.64%. `CCOP(=S)(OCC)Oc1nc(Cl)n(C(C)C)n1`: the “activity, negative = inhibition” value is -9.97%. Still for that read-out and setting: to `CCOP(=S)(OCC)Oc1ccc(Cl)cc1Cl` belongs -29.7%. For `CC(C)O.CC(C)O.OCCN(CCO)CCO.OCCN(CCO)CCO.[Ti]`, the “activity, negative = inhibition” value was 4.3%. On to `CNC(=O)O/N=C(/CSC)C(C)(C)C`, for which the “activity, negative = inhibition” value was -0.0539%. Still for that read-out and setting: with `C/C=C/C=O` the figure was 0.596%; with `CNC(=O)Oc1ccccc1C(C)C`, 2.6%.

For another assay the target is unchanged. Description: Cholinergic receptor muscarinic 1 (CHRM1) small molecule agonists, cell-based qHTS assay (AID 1963589). Also: nearly all actives have a fitted effect of over 35% in size. Also: potency is read from the fitted curve at half-maximal effect. As to conditions: CHRM1-CHO cells, agonist mode, calcium flux fluorescence; series mostly up to 76.8 µM; activation: at the top concentration. In short, it runs like this:
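Cells were plated and incubated 18 h at 37 C/5% CO2, loaded with calcium dye for 1 h at 37 C, then treated with compounds in DMSO. Fluorescence was recorded kinetically at 1 sec intervals.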
Regarding `C=CC(=O)OCC`, the “activation” value is 0.174%. In the case of `Cc1c(Cl)c(=O)oc2cc(OP(=O)(OCCCl)OCCCl)ccc12`, the “activation” value is -0.444% [at 35.3 µM].

With `O=C(CBr)Nc1ccc(Cl)cc1C(=O)c1ccccc1F`, the “activation” value was -0.612% [at 35.3 µM].

In the case of `CC1=NNC(=O)N(/N=C/c2cccnc2)C1`, the “activation” value was 0.211%. For `[O-][Cl+3]([O-])([O-])O`, the “activation” value is 0.0128%. As to `CCn1cc[n+](C)c1` (tested in a mixture with another compound), the “activation” value is 0.514%. Same read-out and setting: with `CCOC(=O)C(Cl)Cc1cc(-n2nc(C)n(C(F)F)c2=O)c(F)cc1Cl` (configuration not stated) the figure was 9.34%; with `COc1ccc(C(=O)c2c(C)n(CCN3CCOCC3)c3ccccc23)cc1`, -0.313% [at 35.3 µM].

`CSC(C)(C)/C=N/O`: the “activation” value is 0.0029%. Take `C=CCC1(C(C)CC)C(=O)NC(=O)NC1=O` (configuration not stated): the “activation” value was -0.0503% [at 35.3 µM]. Regarding `CCOP(=O)(SC(C)CC)N1CCSC1=O` (configuration not stated), the “activation” value is -0.712%. On to `CCOP(=S)(OCC)Oc1cc(-c2ccccc2)on1`, for which the “activation” value is -0.511%. The same measure, in the same setting: to `CCNP(=S)(OC)O/C(C)=C/C(=O)OC(C)C` (configuration not stated) belongs -1.29%. For `COP(=O)(OC)O/C(C)=C/C(=O)N(C)C`, the “activation” value was 3.64%. As to `CCOC(=O)CCN(SN(C)C(=O)Oc1cccc2c1OC(C)(C)C2)C(C)C`, the “activation” value was -0.361%. Still for that read-out and setting: to `O=C1OC(=O)C2C1C1(Cl)C(Cl)=C(Cl)C2(Cl)C1(Cl)Cl` (configuration not stated) belongs -0.624%; to `C[C@H](CN1CCOCC1)C(C(=O)N1CCCC1)(c1ccccc1)c1ccccc1`, 0.127%; to `NNCc1ccccc1`, 0.203%.

Turning to `ClC(Br)Br`, the “activation” value is -0.292%.

With `C#CC(C)(C)O`, the “activation” value was -0.347%.

Regarding `CCN1CCC2(CC1)COc1cc3c(cc12)N(C(=O)c1ccc(-c2ccc(-c4nnc(C)o4)cc2C)cc1)CC3`, the “activation” value was -0.476%. Take `CNC(=O)O/N=C(\C)C(C)S(C)(=O)=O` (configuration not stated): the “activation” value was -0.2% [at 725 µM]. Take `CCOC(=O)c1cn2nc(OP(=S)(OCC)OCC)cc2nc1C`: the “activation” value was -1.33%. `CC(C)(c1ccc(O)c(-c2ccccc2)c1)c1ccc(O)c(-c2ccccc2)c1`: the “activation” value was 0.155%. Consider `CCC1(c2ccccc2)C(=O)N(COC)C(=O)N(COC)C1=O`, for which the “activation” value was -0.356% [at 35.3 µM]. On to `CCS(=O)(=O)CCSP(=O)(OC)OC`, for which the “activation” value was -0.0254%. On to `c1cc[n+]2c(c1)-c1cccc[n+]1CC2`, for which the “activation” value was -1.22% [at 35.3 µM]. Consider `O=C(Nc1ccccc1-c1ccc(Cl)cc1)c1cccnc1Cl`, for which the “activation” value is 1.68%.

For `O=C(NC(O)C(Cl)(Cl)Cl)NC(O)C(Cl)(Cl)Cl` (configuration not stated), the “activation” value is -0.286% [at 35.3 µM].

For the compound `CNC(=O)Oc1cccc(N=CN(C)C)c1`, the “activation” value was 0.0496%. The same measure, in the same setting: to `ClCc1ccccc1Cl` belongs 0.566%. On to `CCOP(=S)(OCC)Oc1nc(Cl)n(C(C)C)n1`, for which the “activation” value was -0.867%. For `CCOP(=S)(OCC)Oc1ccc(Cl)cc1Cl`, the “activation” value was -0.612%. As to `CC(C)O.CC(C)O.OCCN(CCO)CCO.OCCN(CCO)CCO.[Ti]`, the “activation” value is -0.458%. In the case of `CN(C)S(=O)(=O)N(SC(F)(Cl)Cl)c1ccccc1`, the Potency is 43.6 µM (active). For the compound `CNC(=O)O/N=C(/CSC)C(C)(C)C`, the “activation” value was -0.011%. `C/C=C/C=O`: the “activation” value is -0.254%. Same read-out and setting: with `CNC(=O)Oc1ccccc1C(C)C` the figure was -0.762%.
